Inconclusive results are not listed. Activity calls are given as the source filed them. Unless noted, calls come from the whole dose curve; as a rule, active = well fitted curve in the direction sought with a large enough effect; inconclusive = small, poorly fitted or top-dose-only effect, or another doubt; inactive = no such curve, though single readings can be large; an effect the other way counts as inactive or inconclusive.
Assays:
[1] = target: Cytochrome P450 2C9 (Homo sapiens) (UniProt P11712); test: Cytochrome P450 family 2 subfamily C member 9 (CYP2C9) small molecule antagonists: luciferase biochemical (cell-free) qHTS assay (AID 1645842; active = well fitted curve in the direction sought with a large enough effect in the repeat runs; an effect the other way counts as inactive or inconclusive; note: nearly all actives have a fitted effect of over 55% in size; note: potency is the fitted concentration of half-maximal effect)
Summary of the method: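 P450-Glo CYP2C9 system: proluciferin substrate with enzyme in mix containing 0.4% BSA, 10 min at room temperature, then NADPH regeneration solution added and incubated 1 h at 37C. Detection reagent stopped reaction; luminescence read after 20 min as RLU.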

[2] = target: N-terminal Xaa-Pro-Lys N-methyltransferase 1 (Homo sapiens) (UniProt Q9BV86); test: Confirmatory qHTS for Inhibitors of N-terminal methyltransferase 1 (NTMT1): MTaseGlo Assay (AID 1645874); note: potency is the fitted concentration of half-maximal effect; nearly all actives have a fitted effect of over 65% in size
Summary of the method: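 MTase-Glo luminescence measured SAH formed by 125 nM NTMT1 from 100 uM SAM and 1 uM SPKRIA peptide over 30 min at room temperature, following 15 min compound preincubation. Percent inhibition against no-enzyme and DMSO controls gave 4-parameter Hill fits.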

[3] = target: Bile acid receptor (Homo sapiens) (UniProt Q96RI1); test: qHTS assay for small molecule antagonists of farnesoid X receptor signaling (AID 588526; calls by dose curve; note: % is set by controls: 0 for no effect and ±100 for the full control effect)
Summary of the method: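 Antagonist mode: titrated compounds tested against chenodeoxycholic acid stimulation (normalized to 50 uM CDCA and DMSO) in GeneBLAzer HEK293T cells for 16 h. Beta-lactamase read by CCF4 fluorescence; IC50 from Hill fits.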

[4] = target: Glucocorticoid receptor (Homo sapiens) (UniProt P04150); test: qHTS assay for small molecule agonists of glucocorticoid receptor signaling (AID 588532; active = well fitted curve in the direction sought with a large enough effect in the signal ratio, with a control signal flat; the % refers to the signal ratio;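 note: 100% = dexamethasone at 0.1 µM and 0% = DMSO only wells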); details: HeLa MMTV-bla, beta-lactamase ratio, agonist, 18 h; stronger effect = higher value; percent of dexamethasone control, DMSO zero
Summary of the method: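 HeLa GRE-bla reporter cells; 18 h compound exposure at 37 C; 2 h CCF4 loading at room temperature; fluorescence at 460 and 530 nm; EC50 by Hill equation.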

[5] = qHTS assay for small molecule antagonists of peroxisome proliferator-activated receptor delta signaling (AID 588535; active = well fitted inhibition curve with a large enough effect in the signal ratio, with a control signal flat, not every such curve was filed as active; the % refers to the signal ratio;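 for max response: cells co-treated with a PPAR-delta agonist as stimulator during compound exposure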); details: HEK293T PPARd-UAS-bla, beta-lactamase FRET ratio, 18 h; 460 nm channel
Summary of the method: (§1)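 Beta-lactamase reporter read-out (405 nm excitation, 460/530 nm emission) after CCF4 loading for 2 hrs at RT. HEK293T PPAR-delta-UAS-bla cells, 2% charcoal/dextran FBS, compounds for 18 hrs at 37 C. Hill fit gave IC50 and efficacy.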

[6] = target: Peroxisome proliferator-activated receptor delta (Homo sapiens) (UniProt Q03181); test: as above
Summary of the method: as §1

[7] = target: Peroxisome proliferator-activated receptor gamma (Homo sapiens) (UniProt P37231); test: qHTS assay for small molecule antagonists of peroxisome proliferator-activated receptor gamma signaling (AID 588537; active = well fitted inhibition curve with a large enough effect in the signal ratio, with a control signal flat, not every such curve was filed as active; the % refers to the signal ratio;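 note: reporter cells co-stimulated with 50 nM rosiglitazone agonist during compound treatment; % of control where 0% means no effect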)
Summary of the method: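 Read-out: CCF4 fluorescence (ex 405, em 460/530 nm) after 2 h at RT. Cells were HEK293 carrying a UAS-bla reporter and treated 16 h at 37 C with compound plus rosiglitazone (50 nM final). Normalized to rosiglitazone and DMSO.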

[8] = target: Vitamin D3 receptor (Homo sapiens) (UniProt P11473); test: qHTS assay for small molecule antagonists of vitamin D receptor signaling (AID 588541; calls by dose curve;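 note: receptor activated by calcitriol during compound treatment; series mostly up to about 77 µM; % is set by controls: 0 for no effect and ±100 for the full control effect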)
Summary of the method: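 VDR-UAS-bla HEK293T cells in 2% charcoal-stripped FBS were stimulated with 1-alpha,25-dihydroxyvitamin D3 (3 nM final) plus compound for 16 h at 37 C. The beta-lactamase CCF4 readout was normalized to 50 nM agonist and DMSO, and Hill fits gave IC50.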

[9] = target: Vitamin D3 receptor (Homo sapiens) (UniProt P11473); test: qHTS assay for small molecule agonists of vitamin D receptor signaling (AID 588543; calls by dose curve;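 note: 0% = DMSO basal and 100% = reference agonist control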)
Summary of the method: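 Reporter cells (HEK293T, VDR-UAS-bla) were seeded in medium with 2% charcoal-stripped serum and incubated 5 h, then compounds in concentration series were added for 16 h at 37 °C. Stimulation was scaled between DMSO basal and 50 nM 1α,25-dihydroxyvitamin D3.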

[10] = qHTS assay for small molecule agonists of retinoid X receptor alpha signaling (AID 588544; calls by dose curve;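 for activation: 0% = DMSO basal wells and 100% = reference agonist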); details: HEK293T RXRa-UAS-bla, beta-lactamase reporter, 18 h; 530 nm emission
[11] = target: Retinoic acid receptor RXR-alpha (Homo sapiens) (UniProt P19793); test: as above
[12] = target: Thyroid hormone receptor beta (Homo sapiens) (UniProt P10828); test: qHTS assay for small molecule agonists of thyroid hormone receptor beta signaling (AID 588545; calls by dose curve)
Summary of the method: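 Cells (2500/well) were seeded, incubated 4 hrs at 37 C, dosed with a compound series, incubated 18 hrs, loaded with CCF4 dye for 2 hrs at RT, then read for fluorescence. Data were scaled between DMSO (0%) and 10 nM T3 (100%).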

[13] = target: Thyroid hormone receptor beta (Homo sapiens) (UniProt P10828); test: qHTS assay for small molecule antagonists of thyroid hormone receptor beta signaling (AID 588547; active = well fitted inhibition curve with a large enough effect in the signal ratio, with a control signal flat, not every such curve was filed as active; the % refers to the signal ratio;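 note: cells stimulated with 0.4 nM T3 agonist during compound exposure; series mostly up to about 77 µM; % is set by controls: 0 for no effect and ±100 for the full control effect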); details: TR-UAS-bla HEK293, beta-lactamase ratio, antagonist mode, 18 h
Summary of the method: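 TR-UAS-bla GripTite HEK293 cells in 2% charcoal/dextran FBS medium; compounds 0.59 nM to 92 uM with T3 at 0.4nM final, 18 h at 37 C. Beta-lactamase read by CCF4 fluorescence (460/530 nm); Hill fits gave IC50 and efficacy.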

[14] = target: Luciferin 4-monooxygenase (Photinus pyralis) (UniProt P08659); test: Biochemical firefly luciferase enzyme assay for NPC (AID 624030);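 note: purified P. pyralis luciferase at 10 nM with luciferin and ATP substrate; series mostly up to about 59 µM; 0% = DMSO and -100% = full luciferase inhibition by PTC124 control; nearly all actives have a fitted effect of over 70% in size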
Summary of the method: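 Purified P. pyralis luciferase at 10 nM in 50 mM Tris Acetate (final), luminescence read within 5 minutes of enzyme addition to compounds. Activity normalised to PTC124 versus DMSO; concentration-response curves classed by r2, magnitude and activity.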

[15] = qHTS assay for small molecule agonists of the antioxidant response element (ARE) signaling pathway (AID 651741; active = well fitted activation curve with a large enough effect in the signal ratio; the % refers to the signal ratio; note: potency is the fitted concentration of half-maximal effect)
Summary of the method: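 HepG2 ARE-bla reporter cells, 2,000/well; 5 h settle at 37 C/5% CO2; compound pin transfer (23 nL, DMSO); 16 h at 37 C; LiveBLAzer B/G FRET substrate, 2 h RT; fluorescence intensity read.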

[16] = qHTS assay for small molecule activators of the p53 signaling pathway (AID 651743; active = well fitted activation curve with a large enough effect in the signal ratio, not every such curve was filed as active; the % refers to the signal ratio; note: series mostly up to about 92 µM; % of control where 0% means no effect); details: HCT-116 p53RE-bla, beta-lactamase FRET ratio, 16 h; stronger effect = higher value
Summary of the method: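 Reporter: beta-lactamase driven by p53 response elements, stably integrated in HCT-116 cells. Cells seeded at 4,000/well, 5 h preincubation, compound (DMSO) 16 h at 37 C; B/G FRET substrate 2 h RT; fluorescence intensity read.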

[17] = qHTS assay for environmental chemicals that activate the Aryl hydrocarbon Receptor (AhR) signaling pathway (AID 651777); details: 1A2-DRE human hepatoma cells, luciferase, 24 h; stronger effect = higher value; note: % of control where 0% means no effect; nearly all actives have a fitted effect of over 15% in size
Summary of the method: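 Stable CYP1A2 promoter/DRE-luciferase human hepatoma line treated 24 hr; One-Glo luminescence, 30 min RT.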

[18] = target: Peroxisome proliferator-activated receptor alpha (Homo sapiens) (UniProt Q07869); test: qHTS assay for small molecule agonists of the peroxisome proliferator-activated receptor alpha (PPARalpha) signaling pathway (AID 651778); details: PathHunter PPARalpha complementation, chemiluminescence, 6 h; stronger effect = higher value; note: % of control where 0% means no effect
Summary of the method: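 Enzyme-fragment complementation assay in which ligand-bound PPARalpha translocates and forms an active enzyme that generates chemiluminescence. Cells were plated overnight, exposed to compound for 6 hr at 37 C, and then given detection reagent for 60 min at room temperature.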

[19] = qHTS assay for small molecule agonists of the antioxidant response element (ARE) signaling pathway measured by Nrf2-dependant transcriptional activity - cell viability counter screen (AID 720653; active = well fitted curve in the direction sought with a large enough effect in the repeat runs; an effect the other way counts as inactive or inconclusive; note: % is set by controls: 0 for no effect and ±100 for the full control effect); details: ARE-bla HepG2 viability, CellTiter-Glo ATP luminescence, 16 h; stronger effect = lower value
Summary of the method: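 ARE-bla HepG2 cells treated with compounds for 16 h at 37C; this counter screen measures viability as intracellular ATP by CellTiter-Glo luminescence after 30 min at room temperature.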

[20] = qHTS Assay for Identifying Gametocytocidal Compounds (AID 743244);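 note: % is set by controls: 0 for no effect and ±100 for the full control effect; actives lower the fluorescent signal which means gametocytes are killed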; details: P. falciparum 3D7 stage III-V gametocytes, alamarBlue, 72 h; max response: stronger effect = lower value
Summary of the method: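 Compounds are pinned into medium, gametocytes (stage III–V, 3D7, 20,000 cells/well) added, and plates held 72 h at 37 °C in 5% CO2. AlamarBlue follows for 24 h before fluorescence reading.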

[21] = qHTS assay for cell viability of HEK293 cells (AID 743288); details: ATP luminescence (CellTiter-Glo), 18 h, stronger effect = lower value; note: % is set by controls: 0 for no effect and ±100 for the full control effect; nearly all actives have a fitted effect of over 50% in size
Summary of the method: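 Viable-cell counts were inferred from luciferase-based ATP content in HEK293 cells seeded at 2,000/well, pre-incubated ≥5 h, then dosed with DMSO-solubilised compounds for 18 h at 37 C.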

[22] = qHTS assay for cell viability of the p53RE-bla HCT-116 cell line (AID 743292); note: % is set by controls: 0 for no effect and ±100 for the full control effect; nearly all actives have a fitted effect of over 55% in size
Summary of the method: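 Readout: CellTiter-Glo luminescence after 30 min RT. Treatment: compounds in DMSO, 16 h, 37 C. Cells: CellSensor p53RE-bla HCT-116, 4,000/well, preincubated 5 h.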

[23] = target: Nuclear receptor subfamily 1 group I member 2 (Rattus norvegicus) (UniProt Q9R1A7); test: qHTS assay for small molecule activators of the rat pregnane X receptor (rPXR) signaling pathway (AID 651751; call rule not given here; note: 0% is about no effect); details: rPXR reporter cells, luciferase (One-Glo), 24 h
Nuclear receptor subfamily 1 group I member 2 (Rattus norvegicus), sequence (Q9R1A7 whole entry, looked up): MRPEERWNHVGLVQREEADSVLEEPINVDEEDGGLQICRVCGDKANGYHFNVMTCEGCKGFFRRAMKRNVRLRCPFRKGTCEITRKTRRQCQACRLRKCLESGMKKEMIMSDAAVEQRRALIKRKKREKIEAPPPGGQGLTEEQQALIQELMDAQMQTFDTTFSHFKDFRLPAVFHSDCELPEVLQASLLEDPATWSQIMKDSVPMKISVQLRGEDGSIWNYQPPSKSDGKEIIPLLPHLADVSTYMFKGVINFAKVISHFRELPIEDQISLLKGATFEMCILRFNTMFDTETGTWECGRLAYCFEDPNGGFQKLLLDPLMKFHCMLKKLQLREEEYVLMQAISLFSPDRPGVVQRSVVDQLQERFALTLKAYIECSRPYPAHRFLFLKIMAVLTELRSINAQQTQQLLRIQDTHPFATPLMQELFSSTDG

Cytochrome P450 2C9 (Homo sapiens), sequence (P11712 whole entry, looked up): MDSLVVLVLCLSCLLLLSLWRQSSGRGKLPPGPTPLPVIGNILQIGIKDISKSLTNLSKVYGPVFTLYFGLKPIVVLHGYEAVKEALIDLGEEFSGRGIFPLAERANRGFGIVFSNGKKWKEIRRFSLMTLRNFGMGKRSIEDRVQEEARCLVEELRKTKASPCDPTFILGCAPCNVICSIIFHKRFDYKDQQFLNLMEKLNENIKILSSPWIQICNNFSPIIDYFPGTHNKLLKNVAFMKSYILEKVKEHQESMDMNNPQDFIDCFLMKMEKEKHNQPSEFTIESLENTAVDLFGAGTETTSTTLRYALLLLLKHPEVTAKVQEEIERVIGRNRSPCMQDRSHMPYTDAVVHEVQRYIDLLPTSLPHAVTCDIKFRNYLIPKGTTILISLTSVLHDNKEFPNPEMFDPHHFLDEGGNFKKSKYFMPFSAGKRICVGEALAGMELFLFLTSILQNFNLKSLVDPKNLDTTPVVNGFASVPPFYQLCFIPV
Thyroid hormone receptor beta (Homo sapiens), sequence (P10828 whole entry, looked up): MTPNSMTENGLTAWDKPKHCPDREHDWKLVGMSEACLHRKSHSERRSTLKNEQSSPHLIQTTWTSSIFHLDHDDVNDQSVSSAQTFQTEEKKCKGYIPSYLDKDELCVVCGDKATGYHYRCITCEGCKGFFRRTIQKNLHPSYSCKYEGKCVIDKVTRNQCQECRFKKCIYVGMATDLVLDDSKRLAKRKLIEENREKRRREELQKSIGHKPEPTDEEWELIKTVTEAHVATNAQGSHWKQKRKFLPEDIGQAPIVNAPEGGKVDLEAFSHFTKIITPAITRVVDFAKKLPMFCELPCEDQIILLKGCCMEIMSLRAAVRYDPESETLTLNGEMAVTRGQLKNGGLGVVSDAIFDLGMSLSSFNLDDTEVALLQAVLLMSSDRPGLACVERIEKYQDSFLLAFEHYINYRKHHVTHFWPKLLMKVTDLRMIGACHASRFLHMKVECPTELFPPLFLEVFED
Vitamin D3 receptor (Homo sapiens), sequence (P11473 whole entry, looked up): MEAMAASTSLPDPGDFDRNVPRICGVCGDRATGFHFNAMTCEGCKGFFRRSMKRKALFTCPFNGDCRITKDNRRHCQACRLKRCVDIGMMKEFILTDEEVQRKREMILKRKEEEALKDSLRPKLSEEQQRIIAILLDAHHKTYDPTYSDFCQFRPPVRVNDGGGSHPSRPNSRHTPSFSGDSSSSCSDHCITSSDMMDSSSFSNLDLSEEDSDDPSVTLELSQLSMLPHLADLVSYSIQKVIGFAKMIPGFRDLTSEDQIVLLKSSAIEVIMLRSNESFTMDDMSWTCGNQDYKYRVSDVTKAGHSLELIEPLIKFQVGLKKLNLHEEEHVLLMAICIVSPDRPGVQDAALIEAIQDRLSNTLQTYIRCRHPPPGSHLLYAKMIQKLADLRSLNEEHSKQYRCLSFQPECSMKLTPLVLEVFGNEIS
Retinoic acid receptor RXR-alpha (Homo sapiens), sequence (P19793 whole entry, looked up): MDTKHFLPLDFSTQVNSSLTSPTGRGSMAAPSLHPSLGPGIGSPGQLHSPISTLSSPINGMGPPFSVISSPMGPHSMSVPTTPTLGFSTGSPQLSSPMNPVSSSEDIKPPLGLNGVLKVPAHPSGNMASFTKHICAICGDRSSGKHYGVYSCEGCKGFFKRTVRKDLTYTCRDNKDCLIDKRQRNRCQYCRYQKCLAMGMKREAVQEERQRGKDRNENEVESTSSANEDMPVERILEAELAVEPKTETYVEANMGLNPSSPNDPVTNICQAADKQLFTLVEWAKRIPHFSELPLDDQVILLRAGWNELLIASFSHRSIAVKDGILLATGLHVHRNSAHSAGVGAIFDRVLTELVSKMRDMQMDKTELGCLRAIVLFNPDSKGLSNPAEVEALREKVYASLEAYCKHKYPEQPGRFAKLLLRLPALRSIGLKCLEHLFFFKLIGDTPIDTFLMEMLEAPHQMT
Peroxisome proliferator-activated receptor gamma (Homo sapiens), sequence (P37231 whole entry, looked up): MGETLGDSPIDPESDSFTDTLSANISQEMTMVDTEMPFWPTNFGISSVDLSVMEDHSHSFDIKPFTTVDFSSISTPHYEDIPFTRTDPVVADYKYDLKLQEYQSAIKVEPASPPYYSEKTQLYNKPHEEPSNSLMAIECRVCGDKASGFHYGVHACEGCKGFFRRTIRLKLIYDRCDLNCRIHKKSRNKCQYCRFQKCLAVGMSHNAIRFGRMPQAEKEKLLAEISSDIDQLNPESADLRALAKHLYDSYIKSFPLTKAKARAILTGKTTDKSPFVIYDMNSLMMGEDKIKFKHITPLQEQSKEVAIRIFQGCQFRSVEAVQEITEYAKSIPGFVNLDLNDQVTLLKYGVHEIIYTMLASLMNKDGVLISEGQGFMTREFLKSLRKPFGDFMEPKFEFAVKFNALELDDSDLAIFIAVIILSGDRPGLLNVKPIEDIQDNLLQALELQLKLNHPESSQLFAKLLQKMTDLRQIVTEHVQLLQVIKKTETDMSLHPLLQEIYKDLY
Luciferin 4-monooxygenase (Photinus pyralis), sequence (P08659 whole entry, looked up): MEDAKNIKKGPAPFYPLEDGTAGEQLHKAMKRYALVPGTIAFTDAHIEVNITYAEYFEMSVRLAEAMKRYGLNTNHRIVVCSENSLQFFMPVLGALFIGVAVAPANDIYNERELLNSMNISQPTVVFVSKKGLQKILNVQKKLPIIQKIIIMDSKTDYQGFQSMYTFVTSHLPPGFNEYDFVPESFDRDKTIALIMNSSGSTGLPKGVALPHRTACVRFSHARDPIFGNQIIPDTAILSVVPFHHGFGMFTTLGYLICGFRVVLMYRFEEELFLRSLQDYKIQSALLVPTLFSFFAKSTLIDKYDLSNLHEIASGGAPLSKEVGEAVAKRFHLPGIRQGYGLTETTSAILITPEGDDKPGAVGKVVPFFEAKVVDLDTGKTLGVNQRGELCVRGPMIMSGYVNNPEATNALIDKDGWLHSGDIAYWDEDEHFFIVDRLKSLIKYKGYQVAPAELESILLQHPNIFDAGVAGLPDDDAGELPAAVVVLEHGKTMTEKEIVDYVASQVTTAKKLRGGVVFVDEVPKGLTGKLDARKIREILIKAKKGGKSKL
Peroxisome proliferator-activated receptor alpha (Homo sapiens), sequence (Q07869 whole entry, looked up, the tested form may be a part): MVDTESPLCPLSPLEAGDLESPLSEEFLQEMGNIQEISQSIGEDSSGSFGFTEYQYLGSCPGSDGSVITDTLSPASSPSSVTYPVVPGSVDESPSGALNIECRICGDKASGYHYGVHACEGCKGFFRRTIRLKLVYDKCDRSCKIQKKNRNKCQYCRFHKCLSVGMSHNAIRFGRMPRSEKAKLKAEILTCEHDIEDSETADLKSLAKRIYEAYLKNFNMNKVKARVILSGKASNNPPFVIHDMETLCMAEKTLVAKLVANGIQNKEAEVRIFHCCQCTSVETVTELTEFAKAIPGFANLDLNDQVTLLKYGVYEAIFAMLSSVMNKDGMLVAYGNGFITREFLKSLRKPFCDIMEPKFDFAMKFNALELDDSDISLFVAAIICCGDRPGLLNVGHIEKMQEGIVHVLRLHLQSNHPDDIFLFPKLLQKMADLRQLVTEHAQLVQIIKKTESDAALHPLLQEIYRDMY
Bile acid receptor (Homo sapiens), sequence (Q96RI1 whole entry, looked up): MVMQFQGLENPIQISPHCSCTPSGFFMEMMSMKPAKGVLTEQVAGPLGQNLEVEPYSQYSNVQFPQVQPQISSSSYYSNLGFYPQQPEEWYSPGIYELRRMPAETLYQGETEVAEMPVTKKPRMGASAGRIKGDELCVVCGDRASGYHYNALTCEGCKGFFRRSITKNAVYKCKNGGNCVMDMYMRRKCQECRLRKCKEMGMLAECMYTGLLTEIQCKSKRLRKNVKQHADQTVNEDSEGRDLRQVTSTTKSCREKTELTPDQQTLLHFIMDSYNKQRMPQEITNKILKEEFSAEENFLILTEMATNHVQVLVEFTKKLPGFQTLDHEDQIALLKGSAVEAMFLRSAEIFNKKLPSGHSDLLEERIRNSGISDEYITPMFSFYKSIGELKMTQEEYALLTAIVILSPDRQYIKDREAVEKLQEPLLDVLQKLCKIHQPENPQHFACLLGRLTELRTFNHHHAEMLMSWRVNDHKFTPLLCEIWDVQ
Peroxisome proliferator-activated receptor delta (Homo sapiens), sequence (Q03181 whole entry, looked up): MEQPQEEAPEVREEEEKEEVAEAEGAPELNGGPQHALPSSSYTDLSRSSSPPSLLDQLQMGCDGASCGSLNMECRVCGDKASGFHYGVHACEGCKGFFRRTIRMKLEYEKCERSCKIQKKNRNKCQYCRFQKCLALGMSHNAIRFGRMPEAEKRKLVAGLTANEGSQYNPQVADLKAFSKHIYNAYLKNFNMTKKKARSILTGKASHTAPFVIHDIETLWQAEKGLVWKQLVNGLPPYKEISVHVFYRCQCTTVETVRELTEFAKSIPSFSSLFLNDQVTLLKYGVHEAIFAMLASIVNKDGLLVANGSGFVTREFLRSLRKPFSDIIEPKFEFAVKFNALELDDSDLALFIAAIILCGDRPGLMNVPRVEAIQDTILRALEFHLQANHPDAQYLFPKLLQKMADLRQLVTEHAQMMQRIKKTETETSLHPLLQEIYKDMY
N-terminal Xaa-Pro-Lys N-methyltransferase 1 (Homo sapiens), sequence (Q9BV86 whole entry, looked up): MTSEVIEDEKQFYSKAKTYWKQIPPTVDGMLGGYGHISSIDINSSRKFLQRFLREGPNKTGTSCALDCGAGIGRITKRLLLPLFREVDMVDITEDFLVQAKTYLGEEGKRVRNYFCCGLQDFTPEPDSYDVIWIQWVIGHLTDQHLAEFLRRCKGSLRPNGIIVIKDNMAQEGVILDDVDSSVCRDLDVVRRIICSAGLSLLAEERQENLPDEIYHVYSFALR

COc1ccc(Cn2c(SCC(=O)N3CCN(c4ccc(F)cc4)CC3)nc3ccccc32)cc1
active: Potency [1] 1.69 µM

COc1ccccc1NC(=O)Cn1c(=O)n(Cc2nc(-c3ccccc3)no2)c(=O)c2ccccc21
active: Potency [1] 2.39 µM

COc1cc2nc(N3CCOCC3)nc(NC(C)C)c2cc1OC
active: Potency [2] 34.5 µM

CCCOC(=O)c1cc(O)c(O)c(O)c1
51.1%: max response [5]
active: Potency [15] 9.69 µM
14.7%: max response [10]
inactive: outcome [3] | activation [4] -7.56% | outcome [6] | outcome [7] | outcome [8] | outcome [9] | outcome [11] | outcome [12] | activity change % (negative = inhibition) [13] 5.53% | Potency [14] | activation [16] -0.803% | activation [17] 4.88% | max response [18] 0.0423% | max response [19] -15.7% | max response [20] 14.7% | max response [21] -23.3% | outcome [22] | Potency [1] | max response [23] -2.93%

Reference: PubChem BioAssay (NCATS)
